# An excerpt weighted towards active compounds, which were near 27% of everything screened.
# Pyk2 oligo antag: blocks oligomerization of human Pyk2 in cells | Q293 cells, Pyk2 FERM NanoBiT luminescence; hits give low values | z-score (the deposit names both 25 µM and 10 µM) | AID 1347419 | hit rate 0.83% among 99,000;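 active = Z-score of -3 or lower, scaled per plate to the spread of control and sample wells; inactive = z-score above -3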;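 note: negative z-score means lost luminescence so less FERM oligomerization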
# CYP2C9 inhib: human CYP2C9 inhibition | P11712 | inhibition, % at 5 µM | hit rate 20% among 96,000 | CYP2C9 Supersomes, luciferin-H conversion, luminescence;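 active = blocking of liver enzyme CYP2C9 beyond about 50% at 5 µM, limit read from the data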
# Cav3 T inh: human Cav3.2 channel inhibition, primary screen | O95180 | Cav3.2-expressing cells, Fluo-4 calcium fluorescence FDSS; hits give low values | B-score at 10 µM | hit rate 4% among 100,000;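 active = single-dose well whose peak fluorescence ratio is a statistical outlier from its plate by either plate-standardised score or position-corrected B-score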
# CYP2C19 inh: inhibitors of human CYP2C19 | CYP2C19 Supersomes, luciferin-H EGE luminescence, 30 min | P33261 | AID 778 | inhibition, % at 5 µM | hit rate 21% among 96,000;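 active = CYP2C19 inhibition above a set limit at 5 µM in the primary screen, cut at about 50% in these data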;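 note: plate controls were negative control wells for no effect and 2.5 mM tranylcypromine positive control for full effect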
# CYP2C9 activ: increases human cytochrome P450 2C9 activity | P11712 | recombinant CYP2C9, luciferin-H conversion, luminescence; hits give high values; factor 1 = untreated enzyme, 0 = blocked | activation factor at 5 µM | hit rate 1.4% among 96,000 | AID 1024;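 active = activation factor of 2 or more for CYP2C9 at a 5 µM dose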;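 note: 0 = sulfaphenazole-blocked wells and 1 = vehicle-only wells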
# CYP2C19 activ: cytochrome P450 2C19 (human) activation; P33261; recombinant CYP2C19, luciferin-H EGE luminescence; hits give high values; 0 = fully inhibited enzyme, 1 = untreated enzyme; activation factor at 5 µM; 96,000 tested, under 10 active; AID 1025;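 active = activation factor of at least 2 at 5 µM in the primary screen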;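 note: 0 = wells with 2.5 mM tranylcypromine and 1 = vehicle-only wells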
# The depositor's hits bear a star; · = no result shown.
SMILES,Pyk2 oligo antag,CYP2C9 inhib,Cav3 T inh,CYP2C19 inh,CYP2C9 activ,CYP2C19 activ
N#Cc1c2n(c3c(=O)n(Cc4ccc(Cl)cc4)cnc13)CCCC2,-3.51*,62.4*,0.964,99.9*,0.4,0
COc1ccc(N(Cc2cc3ccc(C)cc3[nH]c2=O)C(=O)c2ccco2)cc1,-0.59,-19.9,-0.113,-24.9,1.2,1.2
COc1cc(N2CCCC2)c(OC)cc1/C=C(/C#N)c1ccc(F)cc1,-2.68,·,-3.71,·,·,·
O=C(CSc1ncnc2c1oc1ccccc12)NC1CCCCC1,·,72.4*,-0.859,72.5*,0.3,0.3
O=C(CN1CCN(C2CCCCC2)CC1)NCCC1=CCCCC1,1.37,21.4,-0.0268,15.6,0.8,0.8
O=c1[nH]c(C(F)(F)F)nc2c1nnn2Cc1ccccc1F,0.31,30.8,-1.1,3.3,0.7,1
Oc1ccc(/C=N/NC2=NCCCCC2)cc1,0.13,1.6,0.912,9.2,1,0.9
CC(CC(=O)N1CCc2ccccc21)c1ccccc1 (centres undefined),0.12,15.5,·,93.6*,0.8,0.1
CC(C)C(C)NC(=O)COc1ccc(Sc2ccc(OCC(=O)NC(C)C(C)C)cc2)cc1 (centres undefined),-1.03,·,·,·,·,·
Cc1nc(SCC(O)CCl)c([N+](=O)[O-])[nH]1 (centres undefined),0.88,·,-0.491,·,·,·
Cn1c(=O)c2c(-c3cccc(F)c3)c3c(nc2n(C)c1=O)-c1ccccc1C3O (centres undefined),·,5.1,0.121,-13.7,0.9,1.1
Cc1ccc(C(C)C)cc1S(=O)(=O)NCc1cccnc1,-0.2,61.6*,0.157,78.1*,0.4,0.2
Clc1ccc(CNCCC2=CCCCC2)cc1,-0.31,21.7,-1.83,100.4*,0.8,0
COc1ccc(OC)c(S(=O)(=O)Nc2ccc(O)c3ccccc23)c1,-0.37,84.5*,-0.733,75.7*,0.2,0.2
COc1cc(OC)cc(C(=O)N2CCC(n3c(C)nc4cc(F)ccc43)CC2)c1,0.15,67.3*,·,14.9,0.3,0.9
COc1ccc(-c2nc(SC)n(C(=O)c3ccco3)n2)cc1,0,33.4,1.07,0.7,0.7,1
O=S(=O)(/N=C(/Nc1ccccn1)c1ccccc1)c1ccccc1,-0.24,7.7,-2.01,-0.8,0.9,1
CN(Cc1ccccc1)C(=O)COC(=O)c1ccccc1NS(=O)(=O)c1cccc(N)c1,-0.67,·,·,·,·,·
COC(=O)c1ccc(C23CC4(C2)[C@H](CN(CC2CCCCC2)[C@@H]4c2ccccc2)C3c2ccc(C(F)(F)F)cc2)cc1 (some centres undefined),·,·,0.124,·,·,·
NS(=O)(=O)c1ccc(NCc2cc(Cl)ccc2OCc2ccccc2F)cc1,-1.43,28.1,0.913,6.9,0.7,0.9
COCCn1c(SCC(=O)c2ccc(F)cc2)nnc1C(C)C,0,78.7*,-0.125,75.9*,0.2,0.2
O=C(COC(=O)c1cccc(S(=O)(=O)N2CCOCC2)c1)Nc1ccc2c(c1)OCO2,0.08,60.7*,0.345,70.3*,0.4,0.3
O=S(=O)(c1ccc2ccccc2c1)N1CCCOC1,0.97,-253.8,-0.707,49.0,3.5*,0.5
Nc1nonc1-n1nnc(C(=O)O)c1-c1cccs1,-0.04,83.8*,0.173,10.0,0.2,0.9
O=C(CN(Cc1cccs1)C(=O)CNS(=O)(=O)c1ccccc1)NCc1ccco1,0,27.2,·,52.5*,0.7,0.5
SMILES,Pyk2 oligo antag,CYP2C9 inhib,Cav3 T inh,CYP2C19 inh,CYP2C9 activ,CYP2C19 activ
CCCCOCCCNC(=O)c1ccc(OCC)cc1,-0.44,5.3,0.829,14.2,0.9,0.9
O=S(=O)(NCc1csc(-c2cccnc2)n1)c1ccc2c(c1)OCCO2,0.58,21.5,-0.15,57.1*,0.8,0.4
Cc1ccc(S(=O)(=O)NCCC(=O)NC2CCCC2)cc1,0.08,-148.3,·,13.1,2.5*,0.9
COc1ccccc1NC(=O)C1C2C=CC(O2)C1C(=O)O (centres undefined),·,7.8,0.805,4.3,0.9,1
CCCn1c(=O)c2ccccc2n2c(SCC(=O)c3ccc(F)cc3)nnc12,·,10.6,·,11.5,0.9,0.9
COc1ccccc1C1CC(c2ccc(Cl)cc2Cl)Nc2nc(N)nn21 (centres undefined),·,39.3,-1.31,83.2*,0.6,0.2
O=C(NCCCN1CCN(c2ccccc2F)CC1)C1CCCN(S(=O)(=O)c2cnc[nH]2)C1 (centres undefined),·,33.9,·,19.6,0.7,0.8
COC(=O)C1=C(CSCc2ccco2)NC(=O)NC1c1cc(C)ccc1C (centres undefined),-0.02,79.7*,0.245,91.0*,0.2,0.1
CCS(=O)(=O)N1CCN(C(=O)c2cccc(OC)c2)CC1,0.82,-3.0,-1.01,29.0,1,0.7
CCN(CC(=O)Nc1ccccc1C(=O)OC)S(=O)(=O)c1ccc(OC)cc1,-0.11,-25.8,-0.334,64.7*,1.3,0.4
OCCCc1nc2n(n1)C(c1ccccc1Cl)C=C(c1cccs1)N2 (centres undefined),0.18,50.9*,-1.54,39.4,0.5,0.6
Cc1ccc(N2C(=O)[C@@H]3Cc4ccccc4CN3C2=O)cc1,1.05,-16.7,-0.158,3.4,1.2,1
CC(=O)Nc1cc(-c2nn(C)c(=O)c3ccccc23)ccc1N1CCOCC1,0.33,49.5,·,27.9,0.5,0.7
Fc1ccc(/C=N/n2c(-c3cccs3)n[nH]c2=S)cc1,1.36,21.0,-0.268,19.5,0.8,0.8
COC(=O)C1=C(C)N=C2SCCC(=O)N2C1c1ccc(OC(=O)c2ccco2)cc1 (centres undefined),0.31,·,0.234,·,·,·
COc1ccc(-n2c(SCC(=O)NCc3ccco3)nc3c([nH]c4ccccc43)c2=O)cc1,·,-2.0,0.704,-7.3,1,1.1
CCCC1CC(C)(C(=O)CSc2n[nH]c(-c3ccccc3)n2)OC1=O (centres undefined),0.86,42.2,-0.667,49.7,0.6,0.5
Cc1oc2nc(SCC(=O)NC3CCCCC3)nc(N)c2c1C,-1,·,·,·,·,·
CCOc1ccc(NC(=O)c2c(N)n(C)c(=O)[nH]c2=O)cc1,·,·,0.0522,·,·,·
N#Cc1cccc(NC(=O)Cn2c3[n+](c4ccc(C(F)(F)F)cc42)CCCCC3)c1,0.79,·,·,·,·,·
COc1ccc(S(=O)(=O)Cc2ccc(C(=O)N3CCN(c4ccc(Cl)cc4)CC3)o2)cc1,·,82.4*,-1.16,42.0,0.2,0.6
CCOC(=O)C1CCN(C(=O)COc2ccc(Br)cc2)CC1,1.23,64.9*,0.0202,82.2*,0.4,0.2
COC(=O)c1ccc(NS(=O)(=O)N(C)C)cc1,-0.05,78.8*,-0.0902,87.1*,0.2,0.1
CC(C)n1cc(C(=O)c2cc(Br)ccc2O)cc(C#N)c1=O,-0.98,88.5*,0.124,97.7*,0.1,0
CC(=O)n1nc(-c2ccccc2)nc1NCc1ccc(F)cc1,0.57,21.5,-4.65*,16.2,0.8,0.8
COc1ccc2cc(-c3csc(-c4cccnc4)n3)ccc2c1,-0.61,2.4,-0.249,75.4*,1,0.2
